The term inhibition denotes the drop in the measured response relative to a control, in per cent.

Screen size: about 330,000 compounds; about 5,800 (1.8%) were called active. The sample as a whole holds a higher share of actives than the screen did. Unmarked numbers belong to inactive results. Cut-off read from the data, not from the text of the source: active = inhibition mostly above about 38% (no sharp cut-off); inactive = mostly below about 40%.

The target in this assay is Orexin/Hypocretin receptor type 1 (Homo sapiens) (UniProt O43613). Put plainly: blocks the human orexin 1 receptor (AID 485270).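 Note: 0% = agonist challenge alone and 100% = reference antagonist.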 The following applies: OX1R-expressing cells, FRET antagonist read-out; at 6.6 µM; active compounds read high.
Sequence of Orexin/Hypocretin receptor type 1 (Homo sapiens) (O43613 whole entry, looked up): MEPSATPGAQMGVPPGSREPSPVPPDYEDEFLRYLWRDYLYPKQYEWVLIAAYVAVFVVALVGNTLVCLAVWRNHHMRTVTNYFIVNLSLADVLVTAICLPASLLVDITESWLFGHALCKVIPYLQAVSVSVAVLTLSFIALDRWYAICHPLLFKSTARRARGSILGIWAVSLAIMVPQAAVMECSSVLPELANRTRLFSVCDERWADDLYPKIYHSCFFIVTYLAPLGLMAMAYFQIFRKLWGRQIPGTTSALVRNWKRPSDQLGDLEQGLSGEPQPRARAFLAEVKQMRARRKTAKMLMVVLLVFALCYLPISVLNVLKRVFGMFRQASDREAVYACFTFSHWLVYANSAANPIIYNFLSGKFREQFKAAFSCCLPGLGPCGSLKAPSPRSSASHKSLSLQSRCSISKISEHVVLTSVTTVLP
On to `Cc1ccccc1NC(=O)Cn1c(=O)n(CC2CCCO2)c(=O)c2ccccc21` (stereo not drawn), for which the inhibition was 15.6%.
The figure for `Cc1ccc([C@@H]2CC=C(C(=O)O)[C@H](c3cccc(Cl)c3)N2S(=O)(=O)c2ccc(C)cc2)cc1` is 82.9% (active); for `O=C(O)c1ccc(NS(=O)(=O)c2ccc3c(c2)C(=O)c2cc(S(=O)(=O)Nc4ccc(C(=O)O)cc4)ccc2-3)cc1` it is 18.6%; for `Cc1ccc(S(=O)(=O)Nc2ccc(F)c(S(=O)(=O)N3CCOCC3)c2)cc1` it is 21.7%.
The figure for `COc1cc(OC)cc(-c2c(C#Cc3ccsc3)c3cc(-c4ccc(OC)cc4F)ccc3n2C)c1` is 9.29%.
Turning to `O=[N+]([O-])c1ccccc1Nc1ccc(O)cc1`, the inhibition was 50.7%.
With `O=C(Nc1ccccn1)C1CCN(S(=O)(=O)c2ccc3c(c2)OCCO3)CC1`, the inhibition is -0.64%.
Regarding `Cc1cccc(NC(=O)c2ccc3c(=O)n(CC4CCCO4)c(=S)[nH]c3c2)c1` (stereo not drawn), the inhibition was 17.1%.
As for `COc1ccccc1/C=C1\SC(=O)N(CCC(=O)N(C)C2CCS(=O)(=O)C2)C1=O` (stereo not drawn), the figure is 16.6%.
As for `COc1cc(C)ccc1OCC(=O)OCC(=O)c1ccc[nH]1`, the figure is 11.8%; as for `CCSc1nsc(NC(=O)Nc2cccc(C(C)=O)c2)n1`, 84.2% (active).
As for `N/C(=N\OC(=O)c1ccc([N+](=O)[O-])cc1)c1ccccn1`, the figure is 53.4%.
Regarding `CCOC(=O)c1c(NC(=O)C2CCN(S(=O)(=O)c3ccc(Cl)cc3)CC2)sc2c1CCCC2`, the inhibition is 6.08%.
As for `C=CCC[C@H](Cc1ccc(F)cc1)C(=O)OC[C@H](C)NC(=O)[C@H](CC=C)CC(=O)N(CCO)Cc1ccccc1`, the figure is 17.6%; as for `O=C(CN1C(=O)/C(=C/c2ccccc2F)Sc2ccccc21)NCc1cccnc1`, 46.6% (active); as for `CC[C@]12c3[nH]c4ccc(Cl)cc4c3CCN1C(=O)[C@@H](CC(=O)NCCCOC)C[C@@H]2C(=O)N1CCN(C(=O)C2CC2)CC1`, -3.2%.
The figure for `CC(=O)NC(Cc1c[nH]c2ccccc12)C(=O)O` (stereo not drawn) is 11.3%; for `COc1cccc(NC(=O)COC(=O)c2ccc3ccccc3n2)c1` it is 10.5%.
As for `Cc1ccc(CNC(=O)COC(=O)C2CCC2)cc1`, the figure is 8.9%; as for `Cc1ccccc1NC(=O)CSC(=O)c1ccccc1`, 3.63%.
On to `COCCNC(=S)N/N=C/c1c(C)[nH]c2ccccc12`, for which the inhibition is 9.28%.
The figure for `O=C(Nc1cccnc1Cl)c1cc(-c2cccc(Cl)c2)on1` is 11.7%; for `CC(C)N(C(=O)[C@H]1C[C@H](CC(=O)NCCC2=CCCCC2)C(=O)N2CCc3c([nH]c4cc(CCC(=O)N(C)C)ccc34)[C@]12C)C(C)C` it is 10.8%.
As for `NCCN1CCN2C(=O)CN(C(=O)c3ccccc3)CC12` (stereo not drawn), the figure is 6.95%; as for `COc1ccccc1CNC(=O)c1ccc(Cl)c(S(=O)(=O)N2CCCC2)c1`, 16.6%; as for `COc1cccc2cc(C(N)=O)/c(=N\NC(=O)c3ccccc3)oc12`, 5.27%.
As for `Cc1oc2cc([N+](=O)[O-])c(O)c([N+](=O)[O-])c2c1C(=O)c1ccc(Br)cc1`, the figure is 67.5% (active); as for `O=C(COC(=O)COc1ccccc1F)Nc1cccc(S(=O)(=O)N2CCCCC2)c1`, -4.71%.
`COc1ccc2sc(-c3ccc(N(C)C)cc3)c(-c3ccc4cc[nH]c4c3)c2c1`: the inhibition is 9.19%.
As for `Cc1cc([N+](=O)[O-])ccc1NC1CCCC1`, the figure is 10.2%; as for `C[C@H](CO)N1C[C@H](C)[C@@H](CN(C)Cc2ccc(-c3ccccc3)cc2)Oc2ccc(NC(=O)Cn3cnnn3)cc2C1=O`, -2.89%.
As for `O=[n+]1c2c(n([O-])c3cc(Br)ccc31)CCC2`, the figure is 66% (active); as for `O=C(COC(=O)CN1C(=O)C2CCCCC2C1=O)Nc1ccc(F)c(F)c1F` (stereo not drawn), 0.98%.
The figure for `CC1=NN(c2ccccc2)C(=O)C1C(=O)c1ccc([N+](=O)[O-])cc1` (stereo not drawn) is 33.4%; for `Cc1cc(C(C)(C)C)oc1C(=O)N(CC(=O)NC1CCCC1)Cc1ccc(Cl)cc1` it is 22.5%; for `O=C1OCCN1C(=O)[C@H]1[C@H](c2ccc(F)cc2)C(c2ccccc2)=NN1c1ccc(Br)cc1` it is 7.86%.
With `Cc1ccc(CCNC(=O)C2CCN(S(=O)(=O)N3CCCC3)CC2)cc1`, the inhibition was 6.73%.
The figure for `O=C(COc1ccc([N+](=O)[O-])cc1Cl)Nc1ccc2[nH]c(=O)[nH]c2c1` is 9.15%.
As for `Cc1ccc(C(=O)N/C(=C/c2ccc(-c3cccc([N+](=O)[O-])c3)o2)C(=O)NCCCN(C)C)cc1`, the figure is 63.9% (active).
As for `O=C1OCCN1C(=O)[C@H]1[C@H](c2ccccc2)C(c2ccc(F)cc2)=NN1c1ccccc1`, the figure is 5.3%; as for `O=C(NCc1ccccc1Cl)C1CCCN1S(=O)(=O)c1ccc(F)cc1` (stereo not drawn), 2.31%.
Regarding `CN(C(=O)COC(=O)Cc1ccccc1[N+](=O)[O-])C1CCS(=O)(=O)C1` (stereo not drawn), the inhibition is 3.39%.
As for `CS(=O)(=O)n1nc(-c2ccco2)nc1N`, the figure is -7.64%; as for `O=C(COC(=O)c1ccncc1)Nc1ccc2c(c1)OCO2`, 9.22%.
As for `Cc1cccc(NC(=O)C2CCCN(C(=O)Nc3ccc(F)cc3)C2)c1C` (stereo not drawn), the figure is 21.2%.
As for `Oc1c(Cl)cc(Cl)c(Cl)c1Cc1c(O)c(Cl)cc(Cl)c1Cl`, the figure is 60.5% (active); as for `CCN1C[C@@H]2[C@@H]3C(=O)N(Cc4ccccc4)C(=O)[C@@H]3[C@](Cc3ccccc3)(C(=O)OC)N2C1=NC1CCCCC1`, 5.88%; as for `Cc1cccc(N(CC(=O)N=Nc2c(O)[nH]c3ccccc23)S(C)(=O)=O)c1C`, 5.48%.
In the case of `COC(=O)C1CCN(C(=O)COC(=O)c2cc(S(=O)(=O)N3CCOCC3)ccc2C)CC1`, the inhibition was -3.08%.
The figure for `Cc1ccc(-c2c(C)n([O-])c3c([n+]2=O)CCC3)cc1` is 22.7%; for `COc1ccc(S(=O)(=O)N2CCOCC2)cc1NC(=O)CSc1nnc(NC2CC2)s1` it is 5.24%; for `COc1ccc(CNC(=O)C[C@H]2C[C@H](C(=O)N3CCOCC3)[C@@]3(CCC4CCCC4)c4[nH]c5ccc(Cl)cc5c4CCN3C2=O)cc1OC` it is 0.33%.
As for `CC1Cc2cc(/C(O)=C3\C(=O)C(=O)N(CCN4CCOCC4)C3c3ccccc3F)ccc2O1` (stereo not drawn), the figure is 6.48%; as for `Cc1c(NC(=O)C(C)OC(=O)c2ccccc2O)c(=O)n(-c2ccccc2)n1C` (stereo not drawn), 5.32%; as for `N#Cc1c(NC(=O)CCCN2C(=O)c3ccccc3C2=O)oc(-c2ccccc2)c1-c1ccccc1`, 48.7% (active).
The figure for `COc1ccc(Cl)cc1NC(=O)[C@@H]1CCCN1C(=O)c1cccs1` is 1.43%.
On to `CCOC(=O)[C@H]1[C@H]2COc3cc(OC)ccc3[C@@H]2N2C(=O)CN(Cc3ccc(Cl)cc3)C(=O)[C@@]12C`, for which the inhibition was 7.39%.
The figure for `O=C(Nc1cccc(S(=O)(=O)N2CCCCC2)c1)c1cncc(Br)c1` is -0.59%; for `Cn1c(-c2ccco2)nc2cc3ccccc3cc21` it is 68.2% (active).
As for `O=C(COC(=O)c1ccc(Br)o1)NC12CC3CC(CC(C3)C1)C2`, the figure is 1.86%; as for `C=CC[C@@H](CC(=O)NCCO)C(=O)N[C@H](C)COC(=O)[C@@H](CC=C)CC(=O)OC(C)(C)C`, 5%; as for `O=C(CC1SC(N2CCOCC2)=NC1=O)Nc1ccccc1F` (stereo not drawn), -1.73%.
The figure for `COc1cccc(NC(=O)COc2cccnc2[N+](=O)[O-])c1` is 17.9%; for `Cc1ccc(OCc2cc(C(=O)N(C)CCc3ccccc3)no2)cc1C` it is 27.7%; for `N#CC(=C1SC=CS1)c1nc(-c2ccccc2)cs1` it is 105% (active).
In the case of `CCOC(=O)[C@@H]1[C@H]2COc3ccc(Br)cc3[C@H]2N2C(=O)N(c3ccc(C)cc3)C(=O)[C@@]12C`, the inhibition is 10.5%.
The figure for `O=C(Nc1cccc2cccnc12)c1cccc(Cl)c1` is 61.5% (active); for `O=C1C=CN2CCCC2CC1` (stereo not drawn) it is 13.3%.
For `c1coc(CNc2ncnc3ccccc23)c1`, the inhibition was 37.9%.
`Cc1ccc(NS(=O)(=O)c2ccc(C(C)C)cc2)cc1S(=O)(=O)N1CCOCC1`: the inhibition is 1.43%.
As to `CN(c1ccccc1)S(=O)(=O)c1cc(C(=O)N2CCN(c3ncccn3)CC2)ccc1Cl`, the inhibition is 4.83%.
As for `COc1ccc2nc3n(c(=O)c2c1)-c1ccc(Cl)cc1C(=O)NC3Cc1ccccc1` (stereo not drawn), the figure is 7.22%.
The figure for `CC1O[C@H](OC2C(COC3OC(CO)C(O)[C@H](O)C3O)OC(OC3CC[C@]4(C)C(CC[C@@]5(C)[C@@H]4C=C[C@]46OC[C@@]7(CCC(C)(C)C[C@H]74)C(O)C[C@@]56C)C3(C)C)C(O)C2O)C(O)C(O)C1O` (stereo partly drawn) is 0.25%; for `COc1ccc(C(CNC(=O)c2ccc(S(=O)(=O)Nc3ccccc3C)cc2)N2CCOCC2)cc1` (stereo not drawn) it is 8.1%; for `COc1cc2ccccc2cc1C(=O)Nc1ccncc1` it is 17.8%.
In the case of `COc1ccccc1CCNC(=O)C(=O)NCCC1CCCCN1S(=O)(=O)c1cccs1` (stereo not drawn), the inhibition was 57.5% (active).
The figure for `CCn1ccnc1CN(C)C(=O)c1cc(COc2ccc(Cl)cc2OC)on1` is 16.5%; for `O=C(Nc1ccc2ccccc2c1)Nc1ccc2snnc2c1` it is 60.2% (active).
Take `CC(=O)c1cccc(NC(=O)C2CCCN2S(=O)(=O)c2cccc3nsnc23)c1` (stereo not drawn): the inhibition is 110% (active).
Turning to `CC(Oc1ccc2c(-c3ccccc3)cc(=O)oc2c1)C(=O)NC(Cc1c[nH]c2ccccc12)C(=O)O` (stereo not drawn), the inhibition is 12.5%.
The figure for `O=[N+]([O-])c1cccc(/C=N/Nc2ncc(Br)cn2)c1` is 25.3%; for `CCCSc1ccc([C@H]2N[C@@](Cc3ccccc3)(C(=O)OC)[C@H]3C(=O)N(C)C(=O)[C@@H]23)cc1` it is 8.14%.
As for `COc1ccc(Br)cc1CN(C)CC(=O)Nc1cc([N+](=O)[O-])ccc1OC`, the figure is 12.8%; as for `Cc1cccc(-c2noc(-c3ccc(F)cc3)n2)c1`, 1.69%.
In the case of `CCN1C(=O)/C(=C2\SC(N3CCCCC3)=NC2=O)c2ccccc21`, the inhibition was 42.2% (active).
Take `CC(=O)c1c(C)[nH]c(C(=O)COC(=O)c2cccc(S(=O)(=O)N(C)c3ccccc3)c2)c1C`: the inhibition was 69.6% (active).
For `O=C1N[C@@H](c2ccccc2)COC(=O)[C@H](Cc2ccc(F)cc2)C/C=C\C[C@@H]1CC(=O)N(CCO)Cc1ccccc1`, the inhibition was 13.5%.
The figure for `COc1cc(NC(=O)c2ccccc2NS(=O)(=O)c2ccc(Cl)s2)cc(OC)c1` is 72.7% (active).
